61 compounds from PubChem BioAssay AID504329 (Southern Research Specialized Biocontainment Screening …, 2011) can be followed below.

A word on the inhibition: it is the relative decrease from the control value, in per cent.

Among all 340,000 compounds or so, about 1,000 (0.29%) were called active. Cut-off read from the data, not from the text of the source: inconclusive = inhibition above about 27% without an active follow-up result; inactive = below that. The list is a sample of the results. Measured potencies and affinities stand elsewhere.

The nature of this test: NS1A inhibition, H1N1 influenza, cell based functional assay (AID 504329). The note with it: percent inhibition, at 12.5 µM, active compounds read high.
In the case of `COc1ccc(NC(=O)COC(=O)c2ccc3ccccc3n2)cc1`, the inhibition is -0.01% (inactive).

For the compound `CCN(CC)c1ccc(NC(=O)COC(=O)c2ccc3ccccc3n2)cc1`, the inhibition is 17.3% (inactive).

Take `O=C(Nc1ccn(CCCNCc2ccccc2)c(=O)n1)OCc1ccccc1`: the inhibition is -1.35% (inactive).

For `COc1cc(CN2CC=C(c3ccc(F)cc3)CC2)cc(OC)c1`, the inhibition is -3.66% (inactive).

On to `CCN(CC)c1ccc(CN2CC=C(c3ccc(F)cc3)CC2)cc1`, for which the inhibition is 23.1% (inactive).

Regarding `N[C@@H](Cc1ccc(O)cc1)c1nnc([C@H](CO)NC(=O)C2CCNCC2)o1`, the inhibition was -21.5% (inactive).

`COc1ccccc1C=NNC(=O)c1ccccc1OCCOc1ccccc1`: the inhibition is -1.44% (inactive).

For the compound `COc1ccc(CCc2nnc(N)s2)cc1OC`, the inhibition was -1.61% (inactive).

Consider `CCOC(=O)c1cc(-c2ccc(Cl)s2)[nH]n1`, for which the inhibition was 0.06% (inactive).

As to `O=C1NC(=O)N(Cc2ccco2)C(=O)/C1=C/C=C/c1ccco1`, the inhibition is -3.06% (inactive).

For `NC(=O)C1CCN(/C=C2\C(=O)NC(=O)N(Cc3ccco3)C2=O)CC1`, the inhibition is -5.38% (inactive).

Take `CCN(CC)c1ccc(/C=C2/C(=O)NC(=O)N(Cc3ccco3)C2=O)cc1`: the inhibition was 7.25% (inactive).

As for `Cn1cccc1/C=C1\C(=O)NC(=O)N(Cc2ccco2)C1=O`, the inhibition was 3.7% (inactive).

`COC(=O)c1ccc(NC(=O)CNS(=O)(=O)c2cccs2)cc1`: the inhibition was 1.39% (inactive).

As to `COc1ccc(C(=O)N/N=C/c2ccccn2)cc1OC`, the inhibition is 0.68% (inactive).

`COc1cc(NC(=O)c2ccccn2)cc(OC)c1OC`: the inhibition is -8.83% (inactive).

As for `COc1ccc(C(=O)N/N=C(\C)CC(=O)Nc2ccccn2)cc1OC`, the inhibition is 1.35% (inactive).

For `COc1cc(C(=O)N/N=C(\c2ccccc2)c2ccccn2)cc(OC)c1OC`, the inhibition was 8.37% (inactive).

Take `COc1ccc(NC(=S)N2CCN(Cc3ccccc3)CC2)c(OC)c1`: the inhibition was -3.28% (inactive).

Turning to `Fc1cccc(-c2oncc2-c2nnnn2-c2ccc(Cl)cc2)c1`, the inhibition is 12.9% (inactive).

As to `CCOC(=O)c1ccc(NC(=O)CCNS(=O)(=O)c2cc(Br)cnc2N)cc1`, the inhibition is 1.26% (inactive).

Regarding `CN1CCN(C2=C(Cl)C(=O)c3ccccc3C2=O)CC1`, the inhibition is -8.61% (inactive).

Take `O=C1C(Cl)=C(N2CCC(C(=O)O)CC2)C(=O)c2ccccc21`: the inhibition was 0.19% (inactive).

For the compound `C[C@H](CO)N1C[C@H](C)[C@H](CN(C)Cc2ccccc2)Oc2c(NC(=O)Nc3ccc(F)cc3)cccc2C1=O`, the inhibition is -3.95% (inactive).

As for `Cc1ccc(C(=O)OCC(=O)c2ccc(Cl)s2)s1`, the inhibition is 1.17% (inactive).

For `CC1(C)CC(NC(=O)C23CCC(C)(C2Br)C3(C)C)CC(C)(C)N1` (stereo unspecified), the inhibition was -5.71% (inactive).

On to `CCN1C(c2ccccc2)=C(c2ccccc2)S/C1=C\C=C1/SC(=S)N(C)C1=O`, for which the inhibition is 15.8% (inactive).

With `CCN1C(=O)/C(=C/C=C2/Sc3ccc4ccccc4c3N2CCO)SC1=S`, the inhibition was -5.98% (inactive).

For `CCCCCC/C=C/c1ccc(OC)c([C@H]2[C@H]3C=CC[C@@H](C)[C@@H]3C(=O)N2Cc2ccccc2)c1`, the inhibition is 6.03% (inactive).

Turning to `CCN1/C(=C/c2ccc3cc(C)ccc3[n+]2CC)Sc2cc(C)ccc21`, the inhibition is 19.4% (inactive).

In the case of `CCN1/C(=C\c2ccc3ccccc3[n+]2CC)Sc2cc(C)ccc21`, the inhibition was 11.8% (inactive).

As to `Cc1cc(C)nc(NS(=O)(=O)c2ccc(NS(=O)(=O)c3ccc(C#N)cc3)cc2)n1`, the inhibition is -5.4% (inactive).

For the compound `COC(=O)CNC(=O)CN(c1ccc(OC)cc1OC)S(=O)(=O)c1ccccc1`, the inhibition was -1.66% (inactive).

In the case of `Cc1cccc(NC(=O)Cn2c(O)c(N=NC(=O)c3ccncc3)c3ccccc32)c1`, the inhibition was -15.6% (inactive).

Consider `CN1CCc2c(sc3c2C(=O)NC(c2cccs2)N3)C1` (stereo unspecified), for which the inhibition was 1.19% (inactive).

As for `O=C1NC(c2ccncc2)Nc2sc3c(c21)CCCC3` (stereo unspecified), the inhibition is 2.95% (inactive).

Turning to `CN1CCc2c(sc3c2C(=O)NC(c2ccccc2)N3)C1` (stereo unspecified), the inhibition was -3.09% (inactive).

Consider `O=C1NC(c2cccs2)Nc2sc3c(c21)CCCC3` (stereo unspecified), for which the inhibition was 3.69% (inactive).

Turning to `CCN1C(=O)/C(=C2\SC(N3CCCCC3)=NC2=O)c2ccccc21`, the inhibition is 14.1% (inactive).

As for `CCN1C(=O)/C(=C2\SC(N3CCOCC3)=NC2=O)c2ccccc21`, the inhibition was 23.1% (inactive).

As to `CCCCN1C(=O)/C(=C2\SC(N3CCOCC3)=NC2=O)c2ccccc21`, the inhibition was 8.19% (inactive).

With `CN1C(=O)/C(=C2\SC(N3CCCCCC3)=NC2=O)c2ccccc21`, the inhibition is 20.3% (inactive).

As for `COC(=O)c1sccc1NC(=O)c1ccc(Br)o1`, the inhibition was 3.08% (inactive).

Turning to `Cc1nc2ccccc2c(=O)n1NC(=O)c1cc(Br)ccc1Cl`, the inhibition is 3.26% (inactive).

With `CCOC(=O)c1c(NC(=O)CNCCO)sc(C)c1C`, the inhibition was -0.57% (inactive).

Regarding `CN(CCCNC(=O)c1cc2c(=O)[nH]c3ccccc3c2n1C)Cc1ccccc1`, the inhibition is -0.58% (inactive).

As for `CCN1CCN(C(=O)c2cc(-c3ccc(Cl)s3)nc3ccccc23)CC1`, the inhibition is -3.92% (inactive).

Turning to `COc1cc(C(=O)OCC(=O)NC(=O)c2cccn2C)ccc1OC(F)F`, the inhibition is 5.75% (inactive).

As to `COc1ccc(Oc2ccccc2/C=N/O)cc1`, the inhibition is -9.31% (inactive).

On to `COc1ccc2nc(-c3ccccn3)[nH]c2c1`, for which the inhibition is -6.69% (inactive).

As to `CC(C)(C)c1cc(=O)[nH]c(SCc2ccccc2)n1`, the inhibition was -17.8% (inactive).

Turning to `Cn1nc(C(F)(F)F)c(CO)c1Sc1ccc(F)cc1`, the inhibition was 5.51% (inactive).

As for `CN(CCCS(=O)(=O)[O-])c1ccc(/C=C/c2ccc3ccccc3[n+]2C)cc1`, the inhibition is -6.52% (inactive).

On to `CN(C)c1ccc(/C=C/c2ccc3ccccc3n2)cc1`, for which the inhibition was -37.5% (inactive).

Turning to `CN(C)c1ccc(/C=C/c2nc3ccccc3c(=O)[nH]2)cc1`, the inhibition was -10.6% (inactive).

With `CC[n+]1c(SC)ccc2cc(OC)ccc21`, the inhibition is -5.15% (inactive).

Turning to `CC[n+]1cc(C)ccc1/C=C/c1ccc(N(C)C)cc1`, the inhibition is -3.01% (inactive).

Regarding `CC[n+]1c(/C=C/c2ccc(OC(C)=O)c(OC)c2)ccc2ccccc21`, the inhibition is 18.9% (inactive).

`C[n+]1c(/C=C/c2ccc3c(c2)OCO3)ccc2ccccc21`: the inhibition is 8.1% (inactive).

As to `CC[n+]1c(/C=C/c2ccc(OC)c(OC)c2)ccc2ccccc21`, the inhibition is 3.91% (inactive).

As to `O=C(Nc1nc2ccccc2[nH]1)NC1CCCCC1`, the inhibition was -9.13% (inactive).
